The full ranking holds about 33,000 sequences; the median of “E-score (-0.5 to 0.5)” is about -0.035, and the highest 2% start at about 0.35. This is one part of a sample in which the highest values are shown more often than they occur.
What follows are sequences tested against T1, Pdr3 (UniProt P33200) (assay: PBM E-score (8-mer binding enrichment) (E-score (-0.5 to 0.5)); higher = stronger / more preferred TF binding). Conditions: protein concentration: 200 nM; construct: GST-full length.
T1 sequence: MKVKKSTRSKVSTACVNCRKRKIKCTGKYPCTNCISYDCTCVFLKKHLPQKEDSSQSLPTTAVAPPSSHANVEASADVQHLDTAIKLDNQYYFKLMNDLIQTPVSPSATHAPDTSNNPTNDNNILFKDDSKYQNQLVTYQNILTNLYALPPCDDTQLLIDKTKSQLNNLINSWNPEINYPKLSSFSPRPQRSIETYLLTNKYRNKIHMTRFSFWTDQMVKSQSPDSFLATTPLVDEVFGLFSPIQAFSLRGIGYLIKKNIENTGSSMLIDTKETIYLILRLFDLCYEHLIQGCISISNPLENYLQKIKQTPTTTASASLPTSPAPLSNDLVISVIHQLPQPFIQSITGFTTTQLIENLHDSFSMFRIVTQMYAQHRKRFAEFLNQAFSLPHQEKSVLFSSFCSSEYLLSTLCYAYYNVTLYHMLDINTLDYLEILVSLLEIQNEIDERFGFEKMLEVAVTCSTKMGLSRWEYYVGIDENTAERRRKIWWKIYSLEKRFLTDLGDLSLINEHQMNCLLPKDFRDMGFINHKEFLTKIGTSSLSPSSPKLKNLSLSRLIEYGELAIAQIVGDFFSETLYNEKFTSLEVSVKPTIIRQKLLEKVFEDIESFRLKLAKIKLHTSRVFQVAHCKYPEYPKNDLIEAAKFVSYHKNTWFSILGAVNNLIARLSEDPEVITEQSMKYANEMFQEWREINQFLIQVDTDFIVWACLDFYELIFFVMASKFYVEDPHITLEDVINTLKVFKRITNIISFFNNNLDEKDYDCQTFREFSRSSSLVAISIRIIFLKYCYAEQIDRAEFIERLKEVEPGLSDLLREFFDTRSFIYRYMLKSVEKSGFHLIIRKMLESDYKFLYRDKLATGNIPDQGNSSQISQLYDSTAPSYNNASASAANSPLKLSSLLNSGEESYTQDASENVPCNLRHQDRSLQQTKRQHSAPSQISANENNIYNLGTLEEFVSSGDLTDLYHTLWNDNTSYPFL
Protocol: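 Universal 'all 10-mer' protein binding microarrays (Agilent AMADID 015681) probed with GST-tagged S. cerevisiae TFs (full-length or DBD) made by in vitro transcription/translation (PURExpress), about 100-200 nM. Bound TF was detected with fluorescent anti-GST. Each ungapped 8-mer (which stands for itself and its reverse complement) is scored by the PBM enrichment score (E-score), a modified Wilcoxon-Mann-Whitney statistic from -0.5 to +0.5, computed with the Universal PBM Analysis Suite. Scale: above 0.35 generally sequence-specific binding.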

| Sequence | PBM E-score |
| --- | --- |
| AATTCCGG | 0.449 |
| CCCCGGCG | 0.162 |
| ACGGATAG | 0.216 |
| CGCGGTAC | 0.367 |
| ACCGGCGA | 0.281 |
| GCCGGAAA | 0.42 |
| GACCGGAA | 0.401 |
| AGGAAAAG | 0.0387 |
| AATGCCGT | 0.36 |
| AATCCTCA | -0.244 |
| CATGGGAG | -0.124 |
| AACGGGAT | 0.364 |
| ATTTCCCG | 0.369 |
| CGGCGAAG | 0.154 |
| TGGCGTAA | -0.263 |
| GAATGGGC | 0.186 |
| CCCGCGCC | 0.265 |
| ATCCGGCG | 0.323 |
| GGGAGATA | 0.0536 |
| ATGCTCTC | -0.108 |
| AGCGGGCC | 0.057 |
| CCGGACTA | 0.333 |
| CCTCCGTA | 0.222 |
| AGCCGTTG | 0.00388 |
| GGACAATA | 0.28 |

| Sequence | PBM E-score |
| --- | --- |
| CCGGACGG | 0.396 |
| GTTCCGGA | 0.475 |
| ATCCGCAT | 0.267 |
| GAACGGCA | 0.256 |
| CTGGAAGA | -0.108 |
| TACGGAAA | 0.402 |
| AGCCCCGG | 0.303 |
| GATTCCAA | -0.0548 |
| CAGAAATC | -0.108 |
| AGGCAACG | 0.00606 |
| AGAAGGGA | -0.323 |
| ACCGGCAA | 0.185 |
| CGGAACAA | 0.476 |
| ATGTCGTA | -0.238 |
| AACCGCTG | -0.114 |
| ACATGAGG | -0.0733 |
| CCCATGGA | -0.0126 |
| GCAAGCCC | -0.0061 |
| GAGGTCAC | -0.0512 |
| ATTCCGTC | 0.42 |
| ACCGTCAA | -0.00477 |
| GGGATCCA | 0.222 |
| AGCTAGTC | -0.0629 |
| CCACCCGA | 0.216 |
| ACGTCTTG | -0.178 |

| Sequence | PBM E-score |
| --- | --- |
| GCTGGCAA | 0.0154 |
| AATGGTAG | -0.0896 |
| AGGAACAG | -0.195 |
| CCGAAGCC | 0.245 |
| CCTTGTGA | -0.0319 |
| CTCCGGTA | 0.321 |
| CAGGTGGC | -0.197 |
| ACGTCGGA | 0.175 |
| TCGTACGA | -0.293 |
| CAAACGGA | 0.37 |
| ATATAAGG | 0.167 |
| ATATCCCA | 0.229 |
| AAAGCTCA | -0.213 |
| CGGATATA | 0.346 |
| CGGGGGCC | 0.142 |
| ACGGGTTC | 0.202 |
| GGGCCCAA | 0.0863 |
| AGCCCGAG | -0.044 |
| CCCGGCCC | 0.247 |
| GGTTGCCA | 0.233 |
| TACTGATA | 0.0935 |
| TACGGCAA | -0.034 |
| CGCGGGCA | 0.397 |
| ACGGATAC | 0.368 |
| AACGGACG | 0.241 |

| Sequence | PBM E-score |
| --- | --- |
| ACTTCCGA | 0.355 |
| GGGGGAAA | 0.138 |
| TACCGGAA | 0.44 |
| CCCGCCGC | 0.27 |
| ACTGGGCT | 0.0297 |
| CAACTTTA | -0.0602 |
| TAGCCGGA | 0.372 |
| AGGTTCCA | -0.018 |
| ATGTCTAG | -0.064 |
| AGAACCGA | 0.0498 |
| AGGAGATA | -0.182 |
| ACTTGGTG | -0.141 |
| AGCGGGGG | -0.158 |
| ACTGCCCG | 0.179 |
| CCCAGAGA | -0.223 |
| GCCCGGAA | 0.459 |
| AGAGCGGA | 0.229 |
| GATCGCCC | 0.00089 |
| GGGAATGA | 0.219 |
| CGGAAGGC | 0.369 |
| CCGCCGGC | 0.401 |
| ATCCGGGA | 0.313 |
| AGATCTCC | 0.0532 |
| CGAACGAA | 0.0784 |
| CGGGAAAC | 0.309 |

Source: the supplement of paper PMC3334620
